# Compounds with a hit are over-represented: about 14% of the library has one in this group of screens.
# Giardia FBPA inh: inhibitors of Giardia lamblia fructose-1,6-bisphosphate aldolase | A8B2U2 | purified Giardia FBPA | Potency, µM (series often up to 59.6 µM), for inactives: top-dose activity, negative = inhibition, actives largely listed as inhibitors | 0.71% of 290,000 active | AID 2451; also: potency is read from the fitted curve at half-maximal effect; nearly all actives have a fitted effect of over 55% in size
# Target sequence (A8B2U2 whole entry, looked up): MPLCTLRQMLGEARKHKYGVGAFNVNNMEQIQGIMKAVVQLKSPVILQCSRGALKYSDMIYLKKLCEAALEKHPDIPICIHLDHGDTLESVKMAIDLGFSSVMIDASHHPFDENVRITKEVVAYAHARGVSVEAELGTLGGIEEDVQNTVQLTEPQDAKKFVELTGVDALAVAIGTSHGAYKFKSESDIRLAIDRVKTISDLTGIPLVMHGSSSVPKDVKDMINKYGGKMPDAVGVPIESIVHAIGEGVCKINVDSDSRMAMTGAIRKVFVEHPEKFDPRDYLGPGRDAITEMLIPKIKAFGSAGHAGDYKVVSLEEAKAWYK
#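 Giardia FBPA (40 nM reagent) was preincubated 10 min at RT with compound (up to 57.5 uM final), then substrate plus GAPDH/TPI/NAD/arsenate coupling system with diaphorase/resazurin was added; resorufin fluorescence (525/598 nm) was read after 20 min.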
# Pf growth 96h: P. falciparum growth inhibition at 96 hour, primary screen for plastid delayed-death inhibitors. P. falciparum luciferase reporter growth, 96 h. AID 504834. 6.9% of 320,000 active. Potency, µM (titrated, usually from 28.7 µM), for the others: at the top dose activity change, negative = inhibition, actives largely listed as inhibitors; also: potency is read from the fitted curve at half-maximal effect
#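 96 h incubation, 37 C, 5% CO2, of luciferase-reporter P. falciparum-infected RBCs (2% hematocrit, 0.05% parasitemia final) with test compounds; endpoint luminescence.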
# Sm TGR inh: inhibitors of Schistosoma mansoni thioredoxin glutathione reductase | purified TGR, DTNB reduction, TNB absorbance 405 nm | Q962Y6 | 3% of 360,000 active | Potency, µM (titrated, usually from 114 µM), for the others: at the highest dose activity change, negative = inhibition, actives largely listed as inhibitors; also: potency is read from the fitted curve at half-maximal effect; nearly all actives have a fitted effect of over 60% in size
#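 First, TGR (20 nM dispensed) and NADPH were mixed with compound. Second, a 15 min room-temperature incubation followed. Third, further NADPH and then DTNB were added to start the reaction. Finally, TNB absorbance was monitored kinetically.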
# HCMV antiviral: inhibitors of human cytomegalovirus. HFF cells, HCMV-luciferase reporter, 72 h; hits give low values. activity change, negative = inhibition, % at 57.5 µM. 4.5% of 410,000 active; in the data active = activity change below about -60%; inconclusive = no clear call, values can overlap the other calls; inactive = above about -39%
#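 After 16 h attachment at 37C, HFF cells received test compound and HCMV-luciferase (1 PFU/cell); reporter luminescence read 72 h later, data normalized against buffer-only and known inhibitor Salinomycin.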
# Pf growth 48h: inhibits P. falciparum growth in the first generation, 48 h; P. falciparum luciferase growth in erythrocytes, 48 h; Potency, µM (titrated, usually from 28.7 µM), for inactives: at the top dose activity change, negative = inhibition, hits mostly inhibitors; 5.9% of 310,000 active; also: potency is read from the fitted curve at half-maximal effect
#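 A one-generation exposure of luciferase-tagged malaria parasites in RPMI 1640/Albumax erythrocyte culture, 37 C and 5% CO2. Inhibition is inferred from decreased luminescence after adding detection reagent.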
# Active calls of the source: *; ? = inconclusive; / = no result shown; [ ] = another dose, or the depositor's remark. Unless noted, calls follow the shape of the dose curve; as a rule, active = well fitted curve in the direction sought with a large enough effect; inconclusive = small, poorly fitted or top-dose-only effect, or another doubt; inactive = no such curve, though single readings can be large; an effect the other way counts as inactive or inconclusive. % is scaled to controls: 0 for no effect and ±100 for the full control effect.
SMILES,Giardia FBPA inh,Pf growth 96h,Sm TGR inh,HCMV antiviral,Pf growth 48h
CCc1c(C)c(C#N)c2[nH]c3ccccc3n2c1=S,?,?,0.56µM*,-102*,-6%
COc1ccc(CCN2C(=O)C3C4C=CC(C3C2=O)C2C(=O)N(CCc3ccc(OC)c(OC)c3)C(=O)C42)cc1OC (centres undefined),-9%,?,-3%,-94*,/
CC1CCCCC1NC(=O)Cn1c(=O)oc2cc(S(=O)(=O)N3CCCC3)ccc21 (centres undefined),13%,10µM*,-11%,1,-8%
CCCn1c(SCC(=O)NCCc2ccccc2)nnc1C(C)C,5%,-4%,8%,-36,-8%
CCN1C(=O)[C@H]2[C@@H](c3ccc(-c4cc(C(C)=O)cs4)cc3)N3CCCC[C@@]3(C(=O)OC)[C@H]2C1=O,/,?,-30%,37,?
CCC(C)(C(=O)Nc1ccc(OC)cc1)N(C)C(=O)Cn1nnnc1N (centres undefined),-4%,20%,14%,0,-14%
COc1ccc(OC2(C)CCN(Cc3ccc(-c4ccccc4)o3)C2)cc1 (centres undefined),/,/,/,24,/
CC(C)CNC(=O)Cn1nc(C(F)(F)F)c2c1CCCC2,4%,10µM*,0%,4,20%
CCCCSCCCNC(=O)c1cn(C)c2ccc(S(=O)(=O)N3CCCC3)cc2c1=O,/,10µM*,-10%,-6,?
COc1cc(C(C)=O)ccc1OCC(=O)NCC(c1ccc(F)cc1)N1CCOCC1 (centres undefined),/,/,/,-12,/
O=C(Cn1c(=O)oc2cc(S(=O)(=O)N3CCCCCC3)ccc21)Nc1cccc(C(F)(F)F)c1,/,/,6%,?,/
C/C(CCC(=O)OC[C@@H]1O[C@H](C#Cc2ccccc2)C=C[C@@H]1Oc1ccc(C)cc1)=N/O[C@@H](C)CN1CCCCc2nc(C)c(C)cc21,0%[12.9 µM],/,/,/,/
CC(CCc1ccccc1)NC(=O)C1CCN(S(=O)(=O)N2CCCCC2)CC1 (centres undefined),6%,1µM*,14%,-15,?
Cc1nnc(SCC(=O)N(C)CC(=O)Nc2ccc(F)cc2)n1Cc1ccccc1,8%,-30%,1%,-14,9.3µM*
Cc1ccc(NC(=O)c2oc3ccccc3c2NC(=O)c2ccc(F)c(F)c2)cc1,/,/,-2%,-38,/
COc1ccc([C@@H]2[C@@H]3C(=O)N(C(C)(C)C)C(=O)[C@@H]3[C@]3(Cc4ccc(Cl)cc4)C(=O)N(c4cccc(F)c4)C(=O)N23)cc1,/,9.3µM*,-15%,-6,5.9µM*
O=C(COC(=O)c1c[nH]c(=O)[nH]c1=O)Nc1cccc([N+](=O)[O-])c1,/,1%,-19%,-5,3%
CCCCCC(=O)c1c(O)cc(OC)c(Cl)c1O,-4%,/,/,/,/
CCOC(=O)Cc1c(Sc2ccccc2)c2cc(C)ccc2n1C,-6%,-17%,-12%,-60*,?
COc1cccc(COC(=O)c2cc(S(=O)(=O)N3CCCCC3)ccc2N2CCOCC2)c1OC,/,?,2%,-4,6.6µM*
COc1cc(C2CC(=O)N(Cc3ccc(F)cc3)c3ccccc3S2)cc(OC)c1OC (centres undefined),/,/,9%,-82*,/
Cc1ccc(Sc2nc(-c3ccccc3)nnc2C(F)(F)F)cc1,-5%,0%,-19%,1,13µM*
Cc1ccccc1OCCOC(=O)c1cc(S(=O)(=O)N2CCCCC2)ccc1N1CCOCC1,/,?,-14%,-38,13µM*
O=C(COc1ccccc1F)Nc1ccc(S(=O)(=O)N2CCCC2)cc1,/,?,-1%,2,?
Cc1c(C(=O)NCC2COc3ccccc3O2)oc2ccc(S(=O)(=O)N(C)C3CCCCC3)cc12 (centres undefined),-3%,/,-14%,-10,9.3µM*
SMILES,Giardia FBPA inh,Pf growth 96h,Sm TGR inh,HCMV antiviral,Pf growth 48h
CCN(CC)C(=O)c1[nH]cnc1C(=O)Nc1ccc(Cl)cc1,/,?,?,-6,7%
CCOc1ccc(C(=O)NCC(=O)OCc2c(F)cccc2Cl)cc1OCC,4%,41%,-6%,?,3%
Cc1c(C(=O)OCC(=O)N(C)CC(=O)Nc2ccc(F)cc2)oc2ccccc12,/,-19%,-13%,-21,-21%
CC[C@H](C)[C@H](NC(=O)c1ccccc1)C(=O)NC(CC(=O)O)c1ccc(F)cc1 (some centres undefined),2%,12%,-13%,1,8%
NCCCC[C@H](NC(=O)[C@@H](Cc1ccccc1)NC(=O)[C@H](Cc1c[nH]c2ccccc12)NC(=O)[C@@H](CCCCN)NC(=O)[C@@H](Cc1c[nH]c2ccccc12)NC(=O)[C@@H](N)Cc1cnc[nH]1)C(N)=O,2%,/,/,/,/
CC12CCC=CC1C(c1ccc3ccccc3c1)N(Cc1ccccc1)C2=O (centres undefined),-4%,/,/,/,/
Clc1ccccc1CSc1nnc(C2CCNCC2)o1,/,/,-17%,-14,/
CC(=O)Nc1ccc(NC(=O)COc2ccc(-c3ccc(C#N)cc3)cc2)cc1,/,21%,1%,21,35%
O=C(NCCNc1ccc([N+](=O)[O-])cc1)c1ccco1,1%,?,-6%,-8,-1%
CN(C)CC/C=C1\c2ccccc2Sc2cc(F)c(Cl)cc21,/,/,/,-65*,/
COc1ccccc1NC(=O)CSC1=NC(=O)C(NC(C)=O)C(=O)N1 (centres undefined),1%,0.83µM*,-8%,50,4%
O=C1CC(NS(=O)(=O)c2cccnc2)CN1c1ccc(Cl)cc1 (centres undefined),/,-6%,-15%,?,-5%
COc1ccc(C(=O)Nc2ccc(NC(=O)c3ccccn3)cn2)cc1,0%,-3%,0%,-32,21%
COc1cc(/C=C/C(=O)c2c(O)ccc3c(C)cc(=O)oc23)ccc1O,-16%,?,-29%,-92*,?
CC[C@@H]1C(c2cccc(C)c2)=NN(c2ccc(Br)cc2)[C@H]1C(=O)N1CCOC1=O,-8%,/,/,/,/
COC(=O)c1nc2nc(C)cc(C(F)(F)F)n2n1,1%,12µM*,-29%,58,1%
CC(C)(C)CC(=O)NC1CC(=O)N(c2ccc3c(c2)OCCO3)C1 (centres undefined),/,/,-2%,4,/
NS(=O)(=O)c1ccc(CCNCc2cc(Cl)ccc2OCc2ccccc2)cc1,?,?,16%,-67*,?
CC(C)CCOP(=O)(c1ccc(N(C)C)cc1)C(O)c1ccccc1F (centres undefined),11%,?,10%,-16,2.9µM*
COc1ccc(C(=O)N2CCCCC2c2cc(C(=O)NCc3ccccc3)no2)cc1 (centres undefined),/,/,/,-11,/
CCOC(=O)CN(C)C(=O)CCc1nnc(-c2ccc(-c3ccccc3)cc2)o1,2%,-13%,?,-17,?
COc1cc(CN2CCN(S(=O)(=O)c3ccccc3)CC2)cc(OC)c1O,/,/,4.5µM*,18,/
O=S(=O)(NC1CCN(S(=O)(=O)c2c(F)cccc2F)C1)c1ccc2c(c1)OCCO2 (centres undefined),/,?,-5%,-78*,1%
Cc1cccc(OC(=O)NCCOC(=O)N(O)c2ccc(Cl)cc2)c1,-3%,7.4µM*,-1%,-29,62%
CCC(c1nnnn1CCOC)N(Cc1cc2cc(C)c(C)cc2[nH]c1=O)CC1CCCO1 (centres undefined),-8%,15µM*,-11%,15,/
C=CCOc1ccc(CN(C)C(=O)CNC(=O)c2ccc(-c3ccccc3)cc2)cc1,/,-29%,-8%,-81*,13µM*
O=C1c2cccc3c2[C@@H](CCC3)CN1[C@@H]1CN2CCC1CC2,/,-104%,/,/,12µM*
Cc1cc(=O)oc2c(C(=O)/C=C/c3ccccc3)c(O)ccc12,4%,/,-22%,-30,5.9µM*

# Compound activity as filed in PubChem.
